Rows were chosen to be rich in hits. Some 28% of all compounds tested hit in one or more screens of this group.
CYP2C9 inh = blocks human cytochrome P450 2C9 | P11712 | CYP2C9 Supersomes, luciferin-H conversion, luminescence | inhibition, % at 5 µM | hit rate 20% among 96,000 | AID 777;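 active = blocking of liver enzyme CYP2C9 beyond about 50% at 5 µM, limit read from the data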
CYP2C19 inh = human CYP2C19 inhibition | P33261 | CYP2C19 Supersomes, luciferin-H EGE luminescence, 30 min | inhibition, % at 5 µM | hit rate 21% among 96,000;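 active = CYP2C19 inhibition above a set limit at 5 µM in the primary screen, cut at about 50% in these data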;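 note: plate controls were negative control wells for no effect and 2.5 mM tranylcypromine positive control for full effect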
CYP2C9 act = increases human cytochrome P450 2C9 activity; P11712; recombinant CYP2C9, luciferin-H conversion, luminescence; hits give high values; factor 1 = untreated enzyme, 0 = blocked; activation factor at 5 µM; hit rate 1.4% among 96,000;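 active = activation factor of 2 or more for CYP2C9 at a 5 µM dose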;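 note: 0 = sulfaphenazole-blocked wells and 1 = vehicle-only wells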
D1 allo mod = allosterically modulates the human D1 dopamine receptor | hit rate 5.9% among 58,000 | B-score at 10 µM | HEK293 D1, CRE-luciferase, dopamine EC30 potentiation; actives deviate in either direction;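 active = luminescence count or its row- and column-corrected plate score outside the 99.7% band of the plate's sample wells, on either side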
CYP2C19 act = cytochrome P450 2C19 (human) activation | P33261 | recombinant CYP2C19, luciferin-H EGE luminescence; hits give high values; 0 = fully inhibited enzyme, 1 = untreated enzyme | activation factor at 5 µM | 96,000 tested, under 10 active;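 active = activation factor of at least 2 at 5 µM in the primary screen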;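 note: 0 = wells with 2.5 mM tranylcypromine and 1 = vehicle-only wells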
hDAT+cocaine = modulates human dopamine transporter uptake under cocaine | hit rate 1.3% among 110,000 | LLC-PK1 hDAT cells, [14C]-dopamine uptake with cocaine IC80; actives deviate in either direction | B-score at 10 µM | AID 449768;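 active = Z score or B-score, a plate-position-corrected score, falls beyond the plate's 99.7% confidence bounds, in either direction; inactive = both scores lie inside the 99.7% bounds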;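 note: scored against the spread of the other compound wells on the same plate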
Target sequence (Q01959 whole entry, looked up): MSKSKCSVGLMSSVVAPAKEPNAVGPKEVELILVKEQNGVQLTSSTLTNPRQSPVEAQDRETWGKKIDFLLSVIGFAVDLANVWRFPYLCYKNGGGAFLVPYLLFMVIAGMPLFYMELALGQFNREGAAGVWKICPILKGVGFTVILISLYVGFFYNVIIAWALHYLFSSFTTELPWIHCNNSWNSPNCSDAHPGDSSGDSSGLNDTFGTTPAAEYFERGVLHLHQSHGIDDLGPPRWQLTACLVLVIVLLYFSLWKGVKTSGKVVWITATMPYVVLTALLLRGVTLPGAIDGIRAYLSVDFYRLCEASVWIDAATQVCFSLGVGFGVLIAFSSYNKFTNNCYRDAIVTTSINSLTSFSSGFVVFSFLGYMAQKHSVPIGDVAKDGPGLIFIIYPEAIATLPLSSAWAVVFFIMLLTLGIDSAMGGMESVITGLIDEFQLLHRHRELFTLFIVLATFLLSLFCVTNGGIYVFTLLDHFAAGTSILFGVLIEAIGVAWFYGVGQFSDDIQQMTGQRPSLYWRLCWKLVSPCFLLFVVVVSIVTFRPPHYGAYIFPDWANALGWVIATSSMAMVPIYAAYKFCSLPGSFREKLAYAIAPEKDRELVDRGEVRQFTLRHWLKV
* hit, by the source's call; . = not tested or not shown.

SMILES	CYP2C9 inh	CYP2C19 inh	CYP2C9 act	D1 allo mod	CYP2C19 act	hDAT+cocaine
COc1cc(C2SCC(=O)N2CCCN(C)C)cc(OC)c1OC (stereo unspecified)	5	-17	0.9	.	1.2	-1.3
COc1cc(-c2nc3cnccn3c2Nc2ccc3c(c2)OCCO3)ccc1O	43	30	0.6	-0.93	0.7	0.028
COc1ccc(C(c2sc3nc(C)nn3c2O)N2CCc3ccccc3C2)cc1 (stereo unspecified)	27	47	0.7	0.17	0.5	1.3
COc1ccccc1C1C2=C(N=C3SCC(=O)N31)c1ccccc1CC2 (stereo unspecified)	-11	-11	1.1	-0.048	1.1	0.22
C/C(Cl)=C/CSc1nc2c(c(=O)[nH]c(=O)n2C)n1C(C)C	18	10	0.8	7.9*	0.9	-0.025
CCCCOc1ccc(-c2nnn(C(C)(C)C(=O)OC)n2)cc1	57*	42	0.4	-1.1	0.6	0.79
CS(=O)(=O)N1CCN(C(=O)c2c(F)cccc2F)CC1	-12	14	1.1	-0.16	0.9	-0.24
COc1cccc(-n2cnc3scc(-c4cccs4)c3c2=O)c1	79*	49	0.2	.	0.5	1.2
Cc1oc2cc(OC(C)C(=O)O)ccc2c(=O)c1Oc1ccccc1 (stereo unspecified)	-1	-11	1	1.4	1.1	0.43
O=C(NCCCN1CCOCC1)c1cc2ccccc2o1	7	25	0.9	.	0.8	-0.071
Cc1cc(C)nc(N2CCCC(C(=O)NCCC3=CCCCC3)C2)n1 (stereo unspecified)	-60	73*	1.6	0.57	0.3	-1
CCOC(=O)c1c(C)[nH]c(C)c1C(=O)COC(=O)[C@@H]1CCCN1S(=O)(=O)c1ccc(Cl)cc1	80*	93*	0.2	.	0.1	-1.1
O=S(=O)(c1ccc(C2=CSC3=NCCN23)cc1)N1CCOCC1	11	56*	0.9	-0.092	0.4	-0.49
CCOC(=O)CCP(=O)(O)C(C)(O)c1ccccc1 (stereo unspecified)	-11	-13	1.1	.	1.1	-0.26
CC(C)Cc1ccc(S(=O)(=O)N2CCCC2)cc1	78*	91*	0.2	.	0.1	0.38
N=c1n(CCO)c2ccccc2n1CCOc1ccccc1	-5	4	1.1	-1.2	1	0.76
c1cc(-c2nc3cc(Cc4ccc5oc(-c6ccncc6)nc5c4)ccc3o2)ccn1	51*	11	0.5	0.48	0.9	.
O=C(COC(=O)c1cccs1)NC1CCCCC1	18	92*	0.8	.	0.1	0.09
CC1(C)C(=O)Nc2ccccc2N1C(=O)COC(=O)c1ccc(Cl)c(S(=O)(=O)NCc2ccccc2)c1	93*	17	0.1	.	0.8	0.25
COc1ccc(CNC(=O)c2c(O)c3cccc4c3n(c2=O)CCC4)cc1	5	3	1	0.093	1	-0.66
O=C(Nc1nc(-c2cccs2)cs1)c1ccc(S(=O)(=O)N2CCCCC2)cc1	60*	39	0.4	-0.9	0.6	2.5
O=C1C2C(C(=O)N1Cc1cccnc1)C1C=CC2C12CC2 (stereo unspecified)	-1	66*	1	-0.59	0.3	-0.064
COc1ccccc1OCC(=O)NCC1CCCCC1	-11	95*	1.1	0.89	0.1	0.18
CCOC(=O)c1c(CN2CCCCC2)n(C)c2cc(Br)c(O)cc12	25	71*	0.7	.	0.3	0.33
Cc1ccccc1N1C(=O)c2sc3nc4c(c(=O)n3c2C1=O)CCC4	40	15	0.6	0.24	0.9	-1.3
SMILES	CYP2C9 inh	CYP2C19 inh	CYP2C9 act	D1 allo mod	CYP2C19 act	hDAT+cocaine
COCCNS(=O)(=O)c1ccc(F)c(OC)c1	-10	10	1.1	.	0.9	-0.072
CSc1ncccc1C(=O)OCc1ccc(COC(=O)c2cccnc2SC)cc1	3	5	1	.	0.9	-1.8
CCOC(=O)c1ccc(NC(=O)CCC(=O)OC)cc1	15	18	0.8	0.33	0.8	-1.5
COc1ccc(C(OC(=O)c2ccco2)C(=O)NC2CCCCC2)cc1 (stereo unspecified)	.	.	.	.	.	-0.61
Cc1nc2ccccc2c(=O)n1NC(=O)Cc1ccc(Br)cc1	85*	40	0.2	.	0.6	-0.37
CCCC1=Nc2cc(C(=O)NCCCOCC)ccc2Sc2ccccc21	44	30	0.6	.	0.7	-1.6
O=C(Cn1cc([N+](=O)[O-])cn1)Nc1ccn(Cc2c(F)c(F)c(F)c(F)c2F)n1	26	30	0.7	.	0.7	-0.38
Cc1ccc(OCCOCCn2ccnc2)c(Br)c1	87*	99*	0.1	-0.18	0	-0.28
COc1cc(/C=C(/C#N)c2nc3ccccc3[nH]2)ccc1OCC(=O)Nc1ccccc1C(C)C	60*	38	0.4	.	0.6	-0.74
COCCn1c(=O)[nH]c2cc(C(=O)NCCN3CCN(c4ccccc4F)CC3)ccc2c1=O	6	0	0.9	-0.86	1	0.42
COc1ccc(C2CCCN2C(=O)c2cccs2)cc1 (stereo unspecified)	27	33	0.7	.	0.7	-0.64
COC(=O)c1cccc(NC(=O)c2cc3sccc3n2C)c1	53*	77*	0.5	-1.3	0.2	-0.83
Cn1c(=O)[nH]c(=O)c2c1nc(SCC(=O)O)n2CCc1ccccc1	2	-3	1	0.97	1	0.5
CN=CC1=C(O)c2ccccc2C1=O	2	18	1	.	0.8	1.5
Cc1ccccc1-n1nnnc1SC1CCOC1=O (stereo unspecified)	-120	59*	2.2*	0.22	0.4	0.16
COc1ccc(OCCSc2nnc(-c3ccc(OC)cc3)n2N)cc1	32	38	0.7	.	0.6	-0.11
Cc1ccc(S(=O)(=O)N2CCN(C(=O)Cc3ccccc3)CC2)cc1	33	64*	0.7	.	0.4	-1
CCc1nc2ccc(C)cc2c(C(=O)NC2CCCCC2C)c1C (stereo unspecified)	71*	21	0.3	.	0.8	-1.1
CCCC1CC(C)(c2csc(Nc3ccc(OCC)cc3)n2)OC1=O (stereo unspecified)	.	.	.	.	.	-0.2
O=C(O)c1ccc(NC(=S)NC(NC(=O)c2ccco2)C(Cl)(Cl)Cl)cc1 (stereo unspecified)	-7	-1	1.1	.	1	-2.1
O=C(Nc1ccccn1)c1ccc(COc2ccccc2Cl)o1	.	.	.	.	.	1.4
CCOC(=O)CN1C(=O)N[C@@H](c2ccccc2)C(C(C)=O)=C1C	.	.	.	.	.	-0.8
Cc1ccc2cc3cc(C(=O)NCc4ccc5c(c4)OCO5)oc3nc2c1	26	15	0.7	-0.61	0.9	-0.63
O=C(CC1NCCNC1=O)OCc1ccccc1 (stereo unspecified)	-13	-9	1.1	0.34	1.1	0.15
Cc1ccc(NC(=S)NC(NC(=O)c2ccco2)C(Cl)(Cl)Cl)cc1 (stereo unspecified)	92*	18	0.1	.	0.8	0.041
CCCCOc1ccc(C(=O)N/C(=C\c2ccc(OC)cc2)C(=O)OCc2ccco2)cc1	65*	38	0.3	.	0.6	1
Cc1cccc(CSc2nnnn2-c2ccccc2)c1	23	39	0.8	.	0.6	-0.81
CC1(C)c2[nH]c3ccccc3c2C[C@@H]2C(=O)N(Cc3ccccc3)C(=O)N21	.	.	.	.	.	0.49
CC1CCCCC1NC(=O)CN1C(=O)NC(Cc2ccccc2)(Cc2ccccc2)C1=O (stereo unspecified)	20	60*	0.8	.	0.4	.

Assay outcomes: PubChem, several laboratories
